About 83,000 compounds went through this panel and 20% of them were active in at least one assay; those are over-represented in the sample as a whole.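 Compound tested at a single concentration for 48 hours in 96-well plates; a percent growth value below 10 was scored as active.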 A number with no mark means an inactive call. Active and inactive are the calls of the source.

Holding throughout (test): NCI-60 one-dose screen, 48 h (100 = growth as untreated, 0 = no growth, -100 = all killed)
What all share (conditions): 10 µM unless noted

The test system of test [1] is DU-145 prostate.
Test [2] concerns K-562 leukemia.
The test system of test [3] is MALME-3M melanoma.
The test system of test [4] is MDA-MB-231 breast.
Test [5] relates to RXF 393 renal.
Test [6] deals with SF-268 CNS.
Test [7] concerns SF-295 CNS.
Test [8] has as its system SF-539 CNS.
Test [9] relates to UACC-257 melanoma.
Test [10] deals with M14 melanoma.
In test [11] the test system is HCT-15 colon.
Test [12] relates to HT29 colon.
The test system of test [13] is SNB-75 CNS.
Test [14] concerns SNB-19 CNS.
Test [15] relates to U251 CNS.
Test [16] relates to PC-3 prostate.
The test system of test [17] is SK-MEL-5 melanoma.
For test [18], the system named is UACC-62 melanoma.
Test [19] relates to LOX IMVI melanoma.
In test [20] the test system is SK-MEL-28 melanoma.

For the compound `C=C(CNCCO)[C@@H]1CC[C@]2(CO)CC[C@]3(C)[C@H](CC[C@@H]4[C@@]5(C)CCC(N)C(C)(C)[C@@H]5CC[C@]43C)[C@@H]12` (stereo not given in full), the growth in [1] is 53%; in test [2], -43.3% (active); in [3] it was -75.1% (active); in test [4], 2.59% (active); in [5] it was 50.4%; in test [6] it was 33.1%. The growth in test [7] was 46.5%; in [8], -6.75% (active); in test [9] it was -81.5% (active); in test [10], -70.2% (active); in [11] it was 77%; in test [12] it was -22.4% (active). The growth in [13] is 43.5%; in test [14], 53.9%; in [15], -78.5% (active); in [16] it was 61.9%; in test [17], -87.8% (active); in test [18] it was 9.7% (active). In addition, the growth is -67.8% (active) in test [19] and -76.3% (active) in test [20].

Turning to `C=C(CNCCc1ccc(O)cc1)[C@@H]1CC[C@]2(CO)CC[C@]3(C)[C@H](CC[C@@H]4[C@@]5(C)CCC(=O)C(C)(C)[C@@H]5CC[C@]43C)[C@@H]12`, the growth in test [1] was 43.2%; in test [2] it was -26.3% (active); in [3], -57.3% (active); in [4] it was 1.97% (active); in test [5] it was 26%; in test [6] it was 45.9%. Moreover, the growth in test [7] is 84.2%; in [8], 78.8%; in test [9], -12.8% (active); in [10] it was -76.3% (active); in test [11], 6.17% (active); in test [12], -42.5% (active). For the same compound, the growth in test [13] was 91.2%; in [14], 49%; in test [15] it was -63.9% (active); in [16] it was 14.6%; in test [17], -4.88% (active); in [18], -29.5% (active). Besides, the figures for the growth in [19] and in test [20] were -89.7% (active) and -10.8% (active), respectively.

Consider `CN(C)c1ccc(-c2nc(-c3ccccc3)c(-c3ccccc3)[nH]2)cc1`, for which the growth in test [1] was 102%; in test [2] it was 65.7%; in test [3], 107%; in test [4], 95.3%; in test [5], 104%; in [6] it was 112%. The growth in test [7] was 88.6%; in test [8], 102%; in test [9], 110%; in test [10], 82.7%; in test [11], 77.5%; in test [12], 58.9%. The growth in [13] is 106%; in test [14], 106%; in test [15], 103%; in test [16], 76.9%; in test [17] it was 100%; in test [18], 97.7%. Moreover, the growth in test [19] is 88.7%; in [20] it was 103%.

As to `CC(=O)ON1CCCC(P(=O)(OCCSC(=O)C(C)(C)C)OCCSC(=O)C(C)(C)C)C1=O` (stereo not given), the growth in [1] was 42.5%; in test [2], 19.4%; in test [3], 17.1%; in test [4], 25.1%; in [5], -26.7% (active); in test [6] it was 19.2%. Moreover, the growth is 55.5% in [7]; 57.6% in [8]; 54.2% in test [9]; 34.3% in [10]; 12.1% in test [11]; 19.3% in [12]. Besides, the growth in [13] was 52%; in test [14], 19%; in test [15], 6.6% (active); in test [16], 48.1%; in test [17] it was -2.99% (active); in test [18], 20.4%. Also, the growth was 25.8% in [19] and 30.7% in test [20].

As to `O=C(CCCCCCN1CC(=O)N2[C@H](c3ccc(Cl)cc3)c3[nH]c4ccccc4c3C[C@@H]2C1=O)NO`, the growth in test [1] was 72.2%; in test [2] it was 25.2%; in test [3], 23%; in test [4], 68.9%; in test [5], 65.7%; in test [6] it was 85.1%. Also, the growth in test [7] is 85.6%; in [8], 57%; in [9] it was 36.4%; in test [10], 61.7%; in test [11], 109%; in test [12], 67.5%. In addition, the growth in [13] was 30.2%; in test [14], 69.6%; in [15], 53%; in test [16], 48.2%; in test [17] it was 43.8%; in test [18], 21%. In addition, the growth in [19] is 27.1%; in test [20], 45.3%.

For `COc1ccccc1N(C(C)=O)C1=C(Cl)C(=O)c2ccccc2C1=O`, the growth in test [1] is 38.1%; in [2] it was -13.2% (active); in test [3], 43.3%; in test [4], 10.5%; in [5], -29.1% (active); in test [6], 30.1%. Further, the growth was -36% (active) in test [7]; -30.9% (active) in test [8]; -7.02% (active) in [9]; 11.7% in test [10]; 4.27% (active) in test [11]; 6.98% (active) in test [12]. Further, the growth in [13] was 24.8%; in test [14], 34%; in test [15], 8.36% (active); in test [16], 3.3% (active); in test [17] it was -69.9% (active); in test [18], -35.3% (active). Also, the growth in test [19] is 4.88% (active); in test [20], 21.2%.

As to `C=CCOC(=O)C1=C(C)N(CC)C(=O)NC1c1c(Cl)n(C)c2ccccc12` (stereo not given), the growth in test [1] was 106%; in test [2], 99.1%; in test [3] it was 99.3%; in test [4], 96.7%; in test [5], 108%; in test [6], 92.9%. Moreover, the growth was 88.6% in [7]; 98.4% in test [8]; 98.4% in test [9]; 88.6% in test [10]; 82.5% in test [11]; 89.8% in test [12]. The growth was 92.3% in test [13]; 99.9% in test [14]; 97.9% in [15]; 87.7% in test [16]; 100% in test [17]; 82.6% in test [18]. Also, the growth in [19] is 88.6%; in [20], 104%.

In the case of `C=CC(=O)Nc1ccc(Oc2nccc(Nc3nnc(-c4ccc(C)cc4)s3)n2)cc1`, the growth in [1] is 78.5%; in test [2], 29.4%; in [3], 52.6%; in [4] it was 88.4%; in test [5] it was 88%; in [6], 77.6%. Moreover, the growth in test [7] is 56.9%; in [8] it was 83.3%; in test [9], 86.5%; in test [10], 57.5%; in test [11], 71.5%; in test [12] it was 103%. For the same compound, the growth in test [13] was 61%; in [14], 62.7%; in [15], 83%; in test [16], 52.8%; in [17], 46%; in test [18], 44%. Moreover, the values for the growth in test [19] and in test [20] were 60.2% and 73.9%, respectively.

For the origin of these results see PubChem BioAssay (NCI).
